Screens deposited in PubChem BioAssay by several laboratories.
Compounds with a hit are over-represented: about 3.5% of the library has one in this group of screens.
Mtb betalactam: beta-lactam sensitization of Mtb H37Rv | M. tuberculosis H37Rv growth with meropenem, percent inhibition | inhibition, % at 25 µM | 330,000 tested, 0.27% active | AID 434955; call rule not given here;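 note: growth measured after seven days incubation then overnight dye step; 0% = bacteria only wells and 100% = bacteria with antibiotic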
Rv3671c inh: inhibits the M. tuberculosis serine protease Rv3671c; P9WHR9; inhibition, % at 5.96 µM; 320,000 tested, 0.048% active; AID 2606; in the data active = inhibition above about 38%;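 note: extracellular domain of Rv3671c used as enzyme; 0% = enzyme with DMSO and 100% = no enzyme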
GDH-TPI counter-1: inhibits GDH-TPI coupling enzymes, artifact for Mtb FBA screen. 360,000 tested, 1.2% active. inhibition, % at 4.8 µM. GDH-TPI coupled enzyme counterscreen, NADH absorbance; in the data active = inhibition above about 30%;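 note: 0% = DMSO wells and 100% = wells lacking the enzyme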
UGM FP inh: inhibitors of M. tuberculosis UDP-galactopyranose mutase | purified UGM, fluorescence polarization probe displacement | 320,000 tested, 0.06% active | P9WIQ1 | inhibition, % at 10 µM; in the data active = inhibition above about 10%, passing the limit was not always enough
FBA Mtb inh: inhibits M. tuberculosis FBA enzyme | 360,000 tested, 2.3% active | P9WQA3 | AID 588726 | purified M. tuberculosis FBA, fluorescence read-out | inhibition, % at 1 µM;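 note: 0% = vehicle and 100% = reference inhibitor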
Target sequence (P9WQA3 whole entry, looked up): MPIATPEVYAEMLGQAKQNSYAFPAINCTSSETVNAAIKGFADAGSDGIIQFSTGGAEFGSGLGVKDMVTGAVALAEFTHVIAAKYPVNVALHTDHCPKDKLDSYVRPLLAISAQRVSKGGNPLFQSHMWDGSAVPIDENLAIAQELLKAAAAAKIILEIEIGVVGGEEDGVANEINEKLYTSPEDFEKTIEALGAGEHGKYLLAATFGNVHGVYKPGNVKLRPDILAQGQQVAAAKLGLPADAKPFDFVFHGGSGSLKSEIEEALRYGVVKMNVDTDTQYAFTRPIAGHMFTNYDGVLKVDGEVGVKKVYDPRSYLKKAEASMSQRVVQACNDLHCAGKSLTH
Mtb FBA inh conf: Mtb FBA inhibition, confirmed; shares compounds with FBA Mtb inh; AID 651616; purified M. tuberculosis FBA, fluorescence read-out; inhibition, % at 1 µM; 5,600 tested, 78% active;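 note: 0% = vehicle wells and 100% = reference inhibitor wells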
GDH-TPI counter-2: counter-screen for M. tuberculosis FBA inhibitors: GDH-TPI coupled enzyme inhibition; shares compounds with FBA Mtb inh; GDH-TPI coupled enzyme counterscreen, fluorescence; inhibition, % at 1 µM; 5,600 tested, 81% active; AID 652141; in the data active = inhibition above about 10%
GDH-TPI dose: inhibits GDH-TPI coupling enzymes in dose response; shares compounds with FBA Mtb inh; GDH-TPI coupled enzyme assay, fluorescence, artifact counterscreen; IC50, µM; 170 tested, 79% active; call rule not given here
* hit, by the source's call; . = not tested or not shown; + = active, no number. Cut-off read from the data, not from the text of the source, unless noted: active = inhibition above about 27%; inactive = the rest.

SMILES | Mtb betalactam | Rv3671c inh | GDH-TPI counter-1 | UGM FP inh | FBA Mtb inh | Mtb FBA inh conf | GDH-TPI counter-2 | others
O=C(O)CCN1C(=O)c2ccc(NC(=O)CSCc3ccccc3)cc2C1=O | -1 | -12 | 6 | 5 | 6 | . | .
COCCNC(=O)Cc1c(C)c2c(cc(C)c3c(C)coc32)oc1=O | -11 | -6 | 1 | -1 | 38* | 159* | 125*
Cc1cc(OC(C)C(=O)NCc2ccncc2)c2c(C)cc(=O)oc2c1 (stereo not given) | -5 | -4 | 8 | -2 | 84* | 169* | 159*
CCCc1cc(NC(=O)CCl)n(-c2ccccc2)n1 | 99 | 3 | 5 | 0 | 1 | . | .
CCOc1ccc(C(=O)NCc2ccco2)cc1OCC | 5 | 5 | 4 | 0 | 2 | . | .
CCCc1cc(=O)oc2cc(C)cc(OCC(=O)NC3CC3)c12 | -2 | 2 | 14 | 0 | 93* | 1 | 2
CCN(CC(=O)NCc1cccs1)C(=O)/C=C/c1ccc(OC)c(OC)c1 | -1 | -1 | 13 | -1 | 8 | . | .
Cc1ccccc1NC(=O)NNC(=O)c1ccc2ccccc2c1O | -14 | 20 | 13 | -3 | 31* | 55* | 36*
NS(=O)(=O)c1ccc(CCNC(=O)c2cc(-c3ccco3)nc3ccccc23)cc1 | 6 | -2 | 19 | 0 | 77* | 75* | 73*
COc1ccc(-c2ccc3c(c2)C2CC3CCN2Cc2ccc(OC(F)(F)F)cc2)cc1 (stereo not given) | . | . | -6 | . | 1 | . | .
Cc1nn2c(=O)c(NC(=O)c3ccc(Cl)cc3)cnc2s1 | 3 | 4 | 7 | -2 | 65* | 44* | 28*
COc1ccc(Oc2ccc(N/C=C/C(=O)C(C)(C)C)cc2)cc1 | 93 | 1 | 1 | -2 | 1 | . | .
CN(C)CCCOc1ccc(-c2cccc3nncn23)cn1 | . | . | 10 | . | 43* | 146* | 120*
COC(CNC(=O)c1ccc2nc3ccccc3c(=O)n2c1)OC | 2 | -14 | 18 | 0 | 61* | + | +
CSC[C@H]1CN(CCc2ccccc2)C(=O)[C@@H]1CC(=O)Nc1ccc(Br)cc1 | . | . | 10 | . | -2 | . | .
COC1=Nc2ccccc2N2CCN=C12 | . | . | . | . | 66* | 12 | 7 | GDH-TPI dose=3.5*
O=C1c2ccccc2NC(c2ccccc2F)N1NS(=O)(=O)c1ccccc1 (stereo not given) | 6 | -9 | 3 | -2 | 13 | . | .
CC(=C/c1ccc(C(C)C)cc1)/C=N/NC(=O)c1ccncc1 | 99 | -13 | 30 | 1 | -4 | . | .
Cn1c(=O)c2cc(NC(=O)NCCc3cccs3)ccc2n1-c1ccc(C(C)(C)C)cc1 | . | . | -5 | . | 26 | . | .
C=CCOC(=O)COc1ccc2c(C)c(C)c(=O)oc2c1 | 97 | 1 | 23 | 0 | 68* | 25 | 28*
Cc1ccc(-n2nc3cc(C)c(N)cc3n2)cc1 | 2 | 10 | 9 | 0 | 16 | . | .
CCOc1c2ccccc2nn1CCOC | -6 | 5 | 4 | 2 | 10 | . | .
O=C(CCC(=O)Nc1ccc(Br)cc1)N/N=C/c1ccc(O)cc1 | -4 | -3 | 10 | 0 | 2 | . | .
CCc1ccc(-c2cc(C(=O)NCc3ccccn3)c3ccccc3n2)cc1 | 83 | -11 | -1 | 0 | 29* | 88* | 65*
CC(CC(=O)NNC(=O)c1cccc(Cl)c1)c1ccccc1 (stereo not given) | 12 | 3 | 1 | -2 | -1 | . | .
SMILES | Mtb betalactam | Rv3671c inh | GDH-TPI counter-1 | UGM FP inh | FBA Mtb inh | Mtb FBA inh conf | GDH-TPI counter-2 | others
CC1(C(=O)N(CC(=O)NC2CCCC2)Cc2ccco2)CC(=O)N=C2C=CC=CN21 (stereo not given) | 2 | 0 | 15 | 4 | 65* | 118* | 72*
O=C(CSc1ccc2nc(-c3ccccc3)cn2n1)NCC1CCCO1 (stereo not given) | -1 | 5 | 18 | 1 | 111* | + | +
CC(=O)NC(=O)c1ccc(-c2ccc(Cl)cc2)o1 | 96 | -11 | 21 | 0 | 78* | 46* | 56*
CCOC(=O)C1=C(C)NC(=O)NC1c1ccc(N(C)C)cc1 (stereo not given) | . | . | -4 | . | 1 | . | .
COc1ccc(NC(=O)C(NC(=O)c2ccc(=O)[nH]c2)c2ccc(OC)cc2)cc1 (stereo not given) | -5 | 2 | 7 | -3 | 0 | . | .
Cc1cccc(C)c1N(CC(=O)NC1CCCCC1)C(=O)c1csnn1 | 16 | -10 | 5 | 0 | 2 | . | .
NS(=O)(=O)c1ccc(CCNC(=O)c2cc(-c3ccccc3)nc3ccccc23)cc1 | 4 | -12 | 7 | 1 | 2 | . | .
O=c1[nH]c2ccccc2nc1N1CCOCC1 | -6 | -4 | 26 | 0 | -2 | . | .
CCC(Oc1ccccc1)C(=O)OCC(=O)N(CC)c1c(N)n(Cc2ccccc2)c(=O)[nH]c1=O (stereo not given) | -5 | 9 | -1 | 1 | 1 | . | .
COc1ccc(Br)c(C(=O)OCC(=O)NC2CCCCCC2)c1 | 80 | -6 | 10 | 0 | 1 | . | .
O=C(Nc1ccc(Br)c2ccccc12)c1ccc2ccccc2c1O | 5 | 7 | 12 | -1 | 31* | -34 | -29
O=C(NCCS(=O)(=O)N1CCN(c2ccccc2F)CC1)c1ccc2c(c1)OCO2 | 2 | 8 | 1 | -3 | 0 | . | .
Cc1ccc2[nH]c3c(c2c1)CCC3=O | -2 | 4 | 2 | 3 | 65* | + | 162*
CC1Cc2ccccc2N1C(=O)CSc1ccccn1 (stereo not given) | . | . | 6 | . | 1 | . | .
Cc1cc(N2CCOCC2)nc2ccc(NC(=O)CCC(=O)N3CCN(c4ccc(F)cc4)CC3)cc12 | 3 | 0 | 14 | 1 | 63* | 84* | 52*
O=C(CNC(=O)c1cccc(Br)c1)N/N=C/c1ccc2c(c1)OCO2 | 2 | 5 | 11 | 1 | 33* | 141* | 106*
CC1(C)CC(=O)C=C(c2cccnc2)C1 | -8 | -5 | 13 | 2 | 1 | . | .
Cc1ccc(OCC(=O)NNC(=O)Nc2ccc(Cl)cc2)c(Br)c1 | 14 | -6 | -3 | 3 | -1 | . | .
Cc1ccc(S(=O)(=O)N(C)C)cc1NC(=O)COC(=O)Cc1ccccc1F | 3 | -3 | 14 | -2 | -4 | . | .
C=C1c2cc(OC)ccc2NC(=O)N1CC | -7 | 1 | 13 | -2 | 34* | 3 | 2
CN1CCc2c(sc3nc(NCCO)n(-c4cccc(Cl)c4)c(=O)c23)C1 | -7 | -2 | 23 | 2 | 71* | 109* | 88*
